Among the test systems are SK-MEL-2 melanoma; EKVX NSCLC; SN12C renal; UO-31 renal; TK-10 renal; ACHN renal; CAKI-1 renal; A498 renal; CCRF-CEM leukemia; MOLT-4 leukemia; SR leukemia; RPMI-8226 leukemia; OVCAR-8 ovarian; OVCAR-5 ovarian; OVCAR-4 ovarian; SK-OV-3 ovarian; OVCAR-3 ovarian; HS 578T breast; NCI/ADR-RES ovarian; IGROV1 ovarian.
Common to all, as to experiment: NCI-60 one-dose screen, 48 h (100 = growth as untreated, 0 = no growth, -100 = all killed)
Settings in all cases: 10 µM unless noted

The panel holds about 83,000 compounds, 20% with a hit somewhere; the sample as a whole holds those more often.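 Activity criterion: percent growth below 10, measured after cells in 96-well plates were exposed to a single compound concentration for 48 hours.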 Unmarked numbers belong to inactive results. Calls of active or inactive are those of the source.

8 molecules from PubChem BioAssay (NCI) can be followed below.

On to `COc1ccc(C2=C/C(=C\c3ccccc3O)C(=O)N2Cc2ccccc2)cc1`, for which the growth with SK-MEL-2 melanoma was 51.4%; in the assay with EKVX NSCLC, 82.1%; in the assay on SN12C renal, 95.8%; in the assay on UO-31 renal, 68.4%; with TK-10 renal, 85.3%; with ACHN renal it was 93.4%. Further, the growth in the assay with CAKI-1 renal is 93.2%; with A498 renal, 98.3%; in the assay with CCRF-CEM leukemia, 73.4%; in the assay on MOLT-4 leukemia, 66.8%; in the assay with SR leukemia, 45.2%; in the assay with RPMI-8226 leukemia, 63%. For the same molecule, the growth with OVCAR-8 ovarian is 70.9%; in the assay with OVCAR-5 ovarian, 111%; in the assay on OVCAR-4 ovarian, 92.6%; in the assay with SK-OV-3 ovarian, 73.8%; in the assay with OVCAR-3 ovarian, 92.9%; with HS 578T breast it was 74.8%. In the assay on NCI/ADR-RES ovarian, the growth is 79.9%.

On to `COc1ccc(Cn2cc(C(=O)N=Nc3c(O)[nH]c4ccc(Br)cc34)nn2)cc1`, for which the growth in the assay on SK-MEL-2 melanoma is 98.1%; with EKVX NSCLC, 106%; with SN12C renal it was 102%; with UO-31 renal, 91.5%; with TK-10 renal, 97.6%; in the assay on ACHN renal, 110%. Moreover, the growth was 97.7% in the assay on CAKI-1 renal; 97.1% in the assay on A498 renal; 92.5% in the assay on CCRF-CEM leukemia; 80.6% in the assay on MOLT-4 leukemia; 77.5% in the assay with SR leukemia; 99.2% with OVCAR-8 ovarian. Moreover, the growth is 106% in the assay on OVCAR-5 ovarian; 105% with OVCAR-4 ovarian; 108% in the assay on SK-OV-3 ovarian; 105% with IGROV1 ovarian; 112% with OVCAR-3 ovarian; 114% in the assay on HS 578T breast. Besides, the growth in the assay with NCI/ADR-RES ovarian was 103%.

Take `O=C(Nc1ncc(Cc2ccccc2)s1)c1ccc2c(c1)OCCO2`: the growth in the assay with SK-MEL-2 melanoma is 34.5%; in the assay on EKVX NSCLC it was 32.6%; in the assay with SN12C renal, 34.5%; in the assay with UO-31 renal, 46.6%; in the assay with TK-10 renal, 38.8%; in the assay on ACHN renal, 27.3%. Moreover, the growth was 17.2% with CAKI-1 renal; 2.75% (active) in the assay with A498 renal; 13.8% in the assay on CCRF-CEM leukemia; 6.38% (active) in the assay on MOLT-4 leukemia; 5.84% (active) in the assay with SR leukemia; 14.6% with RPMI-8226 leukemia. In addition, the growth in the assay on OVCAR-8 ovarian was 19%; in the assay with OVCAR-5 ovarian, 28.5%; in the assay on OVCAR-4 ovarian it was 46.3%; in the assay on SK-OV-3 ovarian, 25%; in the assay with OVCAR-3 ovarian it was -11.3% (active); with HS 578T breast, 25.1%. Moreover, the growth in the assay on NCI/ADR-RES ovarian is 7.95% (active).

For the molecule `CCOC(=O)c1ccc2c(c1)c1c(C)c3cnccc3c(C)c1n2C`, the growth in the assay with SK-MEL-2 melanoma was -89% (active); in the assay with EKVX NSCLC, -13.4% (active); with SN12C renal, -58.2% (active); with UO-31 renal it was -53.6% (active); in the assay with TK-10 renal, -65.3% (active); with ACHN renal, -95% (active). Moreover, the growth in the assay with CAKI-1 renal was -25% (active); in the assay with A498 renal it was -78.7% (active); in the assay with CCRF-CEM leukemia it was -2.56% (active); in the assay on MOLT-4 leukemia, 2.2% (active); with SR leukemia, 14.9%; in the assay with OVCAR-8 ovarian, -21.5% (active). Further, the growth is -46.7% (active) in the assay on OVCAR-5 ovarian; -14.8% (active) in the assay on OVCAR-4 ovarian; -21.4% (active) in the assay with SK-OV-3 ovarian; -62.7% (active) with IGROV1 ovarian; -47.5% (active) in the assay with OVCAR-3 ovarian; -27.6% (active) in the assay on HS 578T breast. The growth with NCI/ADR-RES ovarian was -33.1% (active).

With `CN1/C(=C/C=C/c2n(Cc3ccc4ccccc4c3)c(Cl)c(Cl)[n+]2Cc2ccc3ccccc3c2)Oc2ccccc21`, the growth in the assay on SK-MEL-2 melanoma is -87.9% (active); in the assay with EKVX NSCLC, -91.7% (active); in the assay with SN12C renal, -92.9% (active); with UO-31 renal, -93.1% (active); in the assay with TK-10 renal, -90.5% (active); with ACHN renal, -96.6% (active). Besides, the growth is -94.1% (active) in the assay with CAKI-1 renal; -77.9% (active) in the assay on A498 renal; -52.7% (active) with CCRF-CEM leukemia; 91.1% in the assay on MOLT-4 leukemia; 95.3% in the assay on SR leukemia; -86.1% (active) in the assay on OVCAR-8 ovarian. Moreover, the growth with OVCAR-5 ovarian was -83.1% (active); in the assay on OVCAR-4 ovarian, -70.7% (active); in the assay on SK-OV-3 ovarian, -57.2% (active); in the assay on IGROV1 ovarian, -80.4% (active); in the assay with OVCAR-3 ovarian, -83.8% (active); with HS 578T breast, -44.4% (active). Further, in the assay on NCI/ADR-RES ovarian, the growth is 33.4%.

With `COc1cc2cc(Oc3ccc(NC(=O)Nc4ccc(Cl)c(Cl)c4)cc3)c(C)nc2cc1OCCN1CCCCC1`, the growth in the assay on SK-MEL-2 melanoma was 124%; with EKVX NSCLC, 99.8%; in the assay on SN12C renal, 101%; in the assay on UO-31 renal, 88.2%; with TK-10 renal it was 133%; in the assay with ACHN renal it was 106%. The growth in the assay with CAKI-1 renal is 78%; in the assay with A498 renal it was 86.8%; in the assay on CCRF-CEM leukemia it was 9.57% (active); with MOLT-4 leukemia it was 64.6%; in the assay with SR leukemia, -3.12% (active); in the assay on OVCAR-8 ovarian, 32.1%. Moreover, the growth is 137% in the assay on OVCAR-5 ovarian; -16.5% (active) in the assay on OVCAR-4 ovarian; 119% with SK-OV-3 ovarian; 93.4% in the assay on IGROV1 ovarian; 105% in the assay on OVCAR-3 ovarian; 108% with HS 578T breast. Besides, the growth with NCI/ADR-RES ovarian is 99.5%.

Consider `Cn1ccnc1C(=O)/C=C/c1ccc(CC(=O)Nc2cc(F)c(F)c(F)c2)cc1`, for which the growth is 99.6% in the assay on SK-MEL-2 melanoma; 32.3% with EKVX NSCLC; 13.2% with SN12C renal; 31.7% with UO-31 renal; 47.8% with TK-10 renal; 45.9% with ACHN renal. The growth is 31.4% with CAKI-1 renal; 65% with A498 renal; 8.15% (active) with CCRF-CEM leukemia; 6.4% (active) with MOLT-4 leukemia; 12.1% in the assay with SR leukemia; 4.01% (active) in the assay with RPMI-8226 leukemia. Further, the growth with OVCAR-8 ovarian is -3.42% (active); in the assay with OVCAR-5 ovarian, 17.9%; with OVCAR-4 ovarian, 41.7%; in the assay on SK-OV-3 ovarian it was 85.2%; in the assay with OVCAR-3 ovarian it was -33.9% (active); in the assay on NCI/ADR-RES ovarian, -29.8% (active).

As for `CCCC[N+]1(C)CCN=C1Cc1ccccc1` (stereo unspecified), the growth is 103% in the assay with SK-MEL-2 melanoma; 96.6% in the assay with EKVX NSCLC; 94.4% with SN12C renal; 95.5% in the assay on UO-31 renal; 91.5% in the assay with TK-10 renal; 112% in the assay on ACHN renal. Moreover, the growth with CAKI-1 renal is 95.8%; in the assay with A498 renal it was 97.2%; in the assay with CCRF-CEM leukemia, 83.5%; in the assay with MOLT-4 leukemia, 94.6%; in the assay with SR leukemia, 94.4%; in the assay with OVCAR-8 ovarian, 97.2%. The growth was 103% with OVCAR-5 ovarian; 109% in the assay with OVCAR-4 ovarian; 109% in the assay with SK-OV-3 ovarian; 106% in the assay on IGROV1 ovarian; 103% with OVCAR-3 ovarian; 97.7% with HS 578T breast. Moreover, in the assay on NCI/ADR-RES ovarian, the growth was 107%.
